# Measured values published in the supplement of paper PMC6555819.
# Tests used:
# Test in all cases: PBM binding z-score (relative to random genomic background probes); higher = stronger binding; sequences stand for … in GC…GCGATTGACAGCGTAGAATGAAGG
# [1] = system: FXR:RXRa (NR concentration 270 nM, RXRa partner concentration 90 nM)
# Summary of the method: (§1)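 Binding z-scores were set against random background probes. The data came from custom Agilent 4×180K protein-binding microarrays carrying double-stranded probes with 34-nt variable regions, incubated 1 h with ligand-free nuclear receptor dimers. Partner-specific antibodies detected binding, and scanned fluorescence was regression-normalized.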
# [2] = system: LXRa:RXRa (NR concentration 270 nM, RXRa partner concentration 90 nM)
# Summary of the method: as §1
# [3] = system: LXRa homodimer (NR concentration 270 nM)
# Summary of the method: as §1
# [4] = system: LXRb:RXRa (NR concentration 270 nM, RXRa partner concentration 90 nM)
# Summary of the method: as §1
# [5] = system: LXRb homodimer (NR concentration 270 nM)
# Summary of the method: as §1
# [6] = system: PPARa:RXRa (NR concentration 270 nM, RXRa partner concentration 90 nM)
# Summary of the method: as §1
# [7] = system: PPARg:RXRa (NR concentration 180 nM, RXRa partner concentration 90 nM)
# Summary of the method: as §1
# [8] = system: PPARg:RXRa 270nM:90nM, anti-RXR (NR concentration 270 nM, RXRa partner concentration 90 nM)
# Summary of the method: as §1
# [9] = system: PPARg:RXRa 30nM:10nM, anti-RXR (NR concentration 30 nM, RXRa partner concentration 10 nM)
# Summary of the method: as §1
# [10] = system: PPARg:RXRa 90nM:30nM, anti-RXR (NR concentration 90 nM, RXRa partner concentration 30 nM)
# Summary of the method: as §1
# [11] = system: PPARg:RXRa DBDmut IVT, anti-RXR (DBD mutation: RXRa K156A/R161A, NR concentration 270 nM, RXRa partner concentration 90 nM)
# Summary of the method: as §1
# [12] = system: PPARg:RXRa IVT, anti-PPARg (NR concentration 270 nM, RXRa partner concentration 90 nM)
# Summary of the method: as §1
# [13] = system: PPARg DBDmut:RXRa IVT, anti-PPARg (DBD mutation: PPARg1 K132A/R137A, NR concentration 270 nM, RXRa partner concentration 90 nM)
# Summary of the method: as §1
# [14] = system: PPARg DBDmut IVT, anti-PPARg (DBD mutation: PPARg1 K132A/R137A, NR concentration 270 nM)
# Summary of the method: as §1
# [15] = system: PPARg homodimer (NR concentration 180 nM)
# Summary of the method: as §1
# [16] = system: PXR:RXRa (NR concentration 270 nM, RXRa partner concentration 90 nM)
# Summary of the method: as §1
# [17] = system: PXR homodimer (NR concentration 270 nM)
# Summary of the method: as §1
# [18] = system: RARa:RXR (NR concentration 270 nM, RXRa partner concentration 90 nM)
# Summary of the method: as §1
# [19] = system: RARa homodimer (NR concentration 270 nM)
# Summary of the method: as §1
# [20] = system: RARb:RXRa (NR concentration 270 nM, RXRa partner concentration 90 nM)
# Summary of the method: as §1
sequence,measurement,setting,value
TCGAGTAGGATAGGGGCATTCAGAATGGCGTCGA,PBM binding z-score,[1],0.0392
same,PBM binding z-score,[2],-0.388
same,PBM binding z-score,[3],-0.671
same,PBM binding z-score,[4],0.283
same,PBM binding z-score,[5],-0.491
same,PBM binding z-score,[6],0.262
same,PBM binding z-score,[7],0.0969
same,PBM binding z-score,[8],0.573
same,PBM binding z-score,[9],0.884
same,PBM binding z-score,[10],0.812
same,PBM binding z-score,[11],0.794
same,PBM binding z-score,[12],-0.24
same,PBM binding z-score,[13],-0.499
same,PBM binding z-score,[14],-1.34
same,PBM binding z-score,[15],0.0464
same,PBM binding z-score,[16],-0.136
same,PBM binding z-score,[17],-0.0675
same,PBM binding z-score,[18],-0.134
same,PBM binding z-score,[19],-0.862
same,PBM binding z-score,[20],0.225
CCTAGGAGGACAACAGGAGGTCAGAGCTGCCAGA,PBM binding z-score,[1],1.35
same,PBM binding z-score,[2],2.17
same,PBM binding z-score,[3],2.05
same,PBM binding z-score,[4],1.53
same,PBM binding z-score,[5],-0.406
same,PBM binding z-score,[6],2.1
same,PBM binding z-score,[7],0.818
same,PBM binding z-score,[8],0.597
same,PBM binding z-score,[9],-0.229
same,PBM binding z-score,[10],0.192
same,PBM binding z-score,[11],0.869
same,PBM binding z-score,[12],0.949
same,PBM binding z-score,[13],-0.763
same,PBM binding z-score,[14],-0.811
same,PBM binding z-score,[15],1.47
same,PBM binding z-score,[16],2.11
same,PBM binding z-score,[17],0.811
same,PBM binding z-score,[18],2.48
same,PBM binding z-score,[19],0.684
same,PBM binding z-score,[20],2.79
TCTTGTAGATCAATAGAGGGTAAGAAAGTGCGCT,PBM binding z-score,[1],0.692
same,PBM binding z-score,[2],0.902
same,PBM binding z-score,[3],-0.251
same,PBM binding z-score,[4],0.517
same,PBM binding z-score,[5],0.175
same,PBM binding z-score,[6],0.606
same,PBM binding z-score,[7],-0.216
same,PBM binding z-score,[8],1.19
same,PBM binding z-score,[9],2.61
same,PBM binding z-score,[10],2.29
same,PBM binding z-score,[11],1.96
same,PBM binding z-score,[12],0.858
same,PBM binding z-score,[13],0.311
same,PBM binding z-score,[14],0.811
same,PBM binding z-score,[15],0.572
same,PBM binding z-score,[16],0.854
same,PBM binding z-score,[17],-0.0819
same,PBM binding z-score,[18],0.841
same,PBM binding z-score,[19],0.388
same,PBM binding z-score,[20],0.184
CAAACTAGGTCACAGAGGTCAATGTCCGTGCGTA,PBM binding z-score,[1],6.85
same,PBM binding z-score,[2],6.22
same,PBM binding z-score,[3],6.83
same,PBM binding z-score,[4],6.14
same,PBM binding z-score,[5],1.81
same,PBM binding z-score,[6],6.32
same,PBM binding z-score,[7],10
same,PBM binding z-score,[8],8.44
same,PBM binding z-score,[9],6.44
same,PBM binding z-score,[10],8.59
same,PBM binding z-score,[11],8.72
same,PBM binding z-score,[12],9.05
same,PBM binding z-score,[13],4.01
same,PBM binding z-score,[14],2.12
same,PBM binding z-score,[15],4.75
same,PBM binding z-score,[16],6.6
same,PBM binding z-score,[17],10.6
same,PBM binding z-score,[18],7.36
same,PBM binding z-score,[19],2.65
same,PBM binding z-score,[20],5.17
TCAATTAGTTGATTAGGGCAACCGAAACAGCGGA,PBM binding z-score,[1],0.579
same,PBM binding z-score,[2],0.188
same,PBM binding z-score,[3],-0.056
same,PBM binding z-score,[4],0.445
same,PBM binding z-score,[5],-0.277
same,PBM binding z-score,[6],0.882
same,PBM binding z-score,[7],0.217
same,PBM binding z-score,[8],1.6
same,PBM binding z-score,[9],3.41
same,PBM binding z-score,[10],2.45
same,PBM binding z-score,[11],2.01
same,PBM binding z-score,[12],1.32
same,PBM binding z-score,[13],0.608
same,PBM binding z-score,[14],0.646
same,PBM binding z-score,[15],-0.173
same,PBM binding z-score,[16],0.326
same,PBM binding z-score,[17],0.219
same,PBM binding z-score,[18],0.567
same,PBM binding z-score,[19],0.493
same,PBM binding z-score,[20],0.665
TAGCCTAGGTCATTCATGGGCCAGTATAGAAAGC,PBM binding z-score,[1],4.38
same,PBM binding z-score,[2],3.5
same,PBM binding z-score,[3],0.512
same,PBM binding z-score,[4],2.34
same,PBM binding z-score,[5],0.48
same,PBM binding z-score,[6],3.38
same,PBM binding z-score,[7],2.02
same,PBM binding z-score,[8],2.1
same,PBM binding z-score,[9],0.373
same,PBM binding z-score,[10],1.1
same,PBM binding z-score,[11],1.41
same,PBM binding z-score,[12],2.53
same,PBM binding z-score,[13],0.271
same,PBM binding z-score,[14],0.314
same,PBM binding z-score,[15],1.08
same,PBM binding z-score,[16],1.66
same,PBM binding z-score,[17],-0.168
same,PBM binding z-score,[18],2.61
same,PBM binding z-score,[19],-0.242
same,PBM binding z-score,[20],3.66
ACTAGCAGGCGAAGGGTCACTCAAGATTAGTCCG,PBM binding z-score,[1],2.18
same,PBM binding z-score,[2],2.19
same,PBM binding z-score,[3],0.132
same,PBM binding z-score,[4],2.12
same,PBM binding z-score,[5],-0.71
same,PBM binding z-score,[6],3.72
same,PBM binding z-score,[7],5.6
same,PBM binding z-score,[8],5.62
same,PBM binding z-score,[9],3.86
same,PBM binding z-score,[10],6.27
same,PBM binding z-score,[11],-0.0679
same,PBM binding z-score,[12],2.22
same,PBM binding z-score,[13],-0.671
same,PBM binding z-score,[14],-0.597
same,PBM binding z-score,[15],1.88
same,PBM binding z-score,[16],2.32
same,PBM binding z-score,[17],-0.24
same,PBM binding z-score,[18],3.29
same,PBM binding z-score,[19],-0.0684
same,PBM binding z-score,[20],3.31
